Experiments:
[1] = target: RAC-alpha serine/threonine-protein kinase (Homo sapiens) (UniProt P31749); conditions: at 0.1 µM
[2] = target: RAC-alpha serine/threonine-protein kinase (Homo sapiens) (UniProt P31749); conditions: at 1 µM
[3] = target: RAC-beta serine/threonine-protein kinase (Homo sapiens) (UniProt P31751); conditions: at 0.1 µM
[4] = target: RAC-beta serine/threonine-protein kinase (Homo sapiens) (UniProt P31751); conditions: at 1 µM
[5] = target: RAC-gamma serine/threonine-protein kinase (Homo sapiens) (UniProt Q9Y243); conditions: at 0.1 µM
[6] = target: RAC-gamma serine/threonine-protein kinase (Homo sapiens) (UniProt Q9Y243); conditions: at 1 µM
[7] = target: G protein-coupled receptor kinase 6 (Homo sapiens) (UniProt P43250); conditions: at 0.1 µM
[8] = target: G protein-coupled receptor kinase 6 (Homo sapiens) (UniProt P43250); conditions: at 1 µM
[9] = target: T1, Rhodopsin kinase GRK7 (Homo sapiens) (UniProt Q8WTQ7); conditions: at 0.1 µM
T1 sequence (whole entry): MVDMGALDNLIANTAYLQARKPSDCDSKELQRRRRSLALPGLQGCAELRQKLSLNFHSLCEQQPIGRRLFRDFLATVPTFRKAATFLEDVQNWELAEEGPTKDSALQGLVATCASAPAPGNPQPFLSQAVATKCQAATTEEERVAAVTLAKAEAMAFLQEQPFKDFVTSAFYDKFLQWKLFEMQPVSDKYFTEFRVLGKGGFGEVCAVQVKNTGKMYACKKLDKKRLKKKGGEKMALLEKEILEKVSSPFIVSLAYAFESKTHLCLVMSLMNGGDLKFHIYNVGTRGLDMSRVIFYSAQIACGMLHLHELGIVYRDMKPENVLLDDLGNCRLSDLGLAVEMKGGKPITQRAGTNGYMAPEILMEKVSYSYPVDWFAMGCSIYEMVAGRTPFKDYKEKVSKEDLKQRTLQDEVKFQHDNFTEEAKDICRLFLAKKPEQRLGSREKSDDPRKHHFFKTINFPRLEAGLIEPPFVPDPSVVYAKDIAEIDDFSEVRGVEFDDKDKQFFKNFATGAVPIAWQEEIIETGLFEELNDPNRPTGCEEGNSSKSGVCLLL

[10] = target: T1, Rhodopsin kinase GRK7 (Homo sapiens); conditions: at 1 µM
[11] = target: Serine/threonine-protein kinase MRCK alpha (Homo sapiens) (UniProt Q5VT25); conditions: at 0.1 µM
[12] = target: Serine/threonine-protein kinase MRCK alpha (Homo sapiens) (UniProt Q5VT25); conditions: at 1 µM
[13] = target: Serine/threonine-protein kinase MRCK beta (Homo sapiens) (UniProt Q9Y5S2); conditions: at 0.1 µM
[14] = target: Serine/threonine-protein kinase MRCK beta (Homo sapiens) (UniProt Q9Y5S2); conditions: at 1 µM
[15] = target: Ribosomal protein S6 kinase alpha-5 (Homo sapiens) (UniProt O75582); conditions: at 0.1 µM
[16] = target: Ribosomal protein S6 kinase alpha-5 (Homo sapiens) (UniProt O75582); conditions: at 1 µM
[17] = target: Ribosomal protein S6 kinase alpha-4 (Homo sapiens) (UniProt O75676); conditions: at 0.1 µM
[18] = target: Ribosomal protein S6 kinase alpha-4 (Homo sapiens) (UniProt O75676); conditions: at 1 µM
[19] = target: Ribosomal protein S6 kinase beta-1 (Homo sapiens) (UniProt P23443); conditions: at 0.1 µM
[20] = target: Ribosomal protein S6 kinase beta-1 (Homo sapiens) (UniProt P23443); conditions: at 1 µM

Serine/threonine-protein kinase MRCK beta (Homo sapiens), sequence (Q9Y5S2 whole entry): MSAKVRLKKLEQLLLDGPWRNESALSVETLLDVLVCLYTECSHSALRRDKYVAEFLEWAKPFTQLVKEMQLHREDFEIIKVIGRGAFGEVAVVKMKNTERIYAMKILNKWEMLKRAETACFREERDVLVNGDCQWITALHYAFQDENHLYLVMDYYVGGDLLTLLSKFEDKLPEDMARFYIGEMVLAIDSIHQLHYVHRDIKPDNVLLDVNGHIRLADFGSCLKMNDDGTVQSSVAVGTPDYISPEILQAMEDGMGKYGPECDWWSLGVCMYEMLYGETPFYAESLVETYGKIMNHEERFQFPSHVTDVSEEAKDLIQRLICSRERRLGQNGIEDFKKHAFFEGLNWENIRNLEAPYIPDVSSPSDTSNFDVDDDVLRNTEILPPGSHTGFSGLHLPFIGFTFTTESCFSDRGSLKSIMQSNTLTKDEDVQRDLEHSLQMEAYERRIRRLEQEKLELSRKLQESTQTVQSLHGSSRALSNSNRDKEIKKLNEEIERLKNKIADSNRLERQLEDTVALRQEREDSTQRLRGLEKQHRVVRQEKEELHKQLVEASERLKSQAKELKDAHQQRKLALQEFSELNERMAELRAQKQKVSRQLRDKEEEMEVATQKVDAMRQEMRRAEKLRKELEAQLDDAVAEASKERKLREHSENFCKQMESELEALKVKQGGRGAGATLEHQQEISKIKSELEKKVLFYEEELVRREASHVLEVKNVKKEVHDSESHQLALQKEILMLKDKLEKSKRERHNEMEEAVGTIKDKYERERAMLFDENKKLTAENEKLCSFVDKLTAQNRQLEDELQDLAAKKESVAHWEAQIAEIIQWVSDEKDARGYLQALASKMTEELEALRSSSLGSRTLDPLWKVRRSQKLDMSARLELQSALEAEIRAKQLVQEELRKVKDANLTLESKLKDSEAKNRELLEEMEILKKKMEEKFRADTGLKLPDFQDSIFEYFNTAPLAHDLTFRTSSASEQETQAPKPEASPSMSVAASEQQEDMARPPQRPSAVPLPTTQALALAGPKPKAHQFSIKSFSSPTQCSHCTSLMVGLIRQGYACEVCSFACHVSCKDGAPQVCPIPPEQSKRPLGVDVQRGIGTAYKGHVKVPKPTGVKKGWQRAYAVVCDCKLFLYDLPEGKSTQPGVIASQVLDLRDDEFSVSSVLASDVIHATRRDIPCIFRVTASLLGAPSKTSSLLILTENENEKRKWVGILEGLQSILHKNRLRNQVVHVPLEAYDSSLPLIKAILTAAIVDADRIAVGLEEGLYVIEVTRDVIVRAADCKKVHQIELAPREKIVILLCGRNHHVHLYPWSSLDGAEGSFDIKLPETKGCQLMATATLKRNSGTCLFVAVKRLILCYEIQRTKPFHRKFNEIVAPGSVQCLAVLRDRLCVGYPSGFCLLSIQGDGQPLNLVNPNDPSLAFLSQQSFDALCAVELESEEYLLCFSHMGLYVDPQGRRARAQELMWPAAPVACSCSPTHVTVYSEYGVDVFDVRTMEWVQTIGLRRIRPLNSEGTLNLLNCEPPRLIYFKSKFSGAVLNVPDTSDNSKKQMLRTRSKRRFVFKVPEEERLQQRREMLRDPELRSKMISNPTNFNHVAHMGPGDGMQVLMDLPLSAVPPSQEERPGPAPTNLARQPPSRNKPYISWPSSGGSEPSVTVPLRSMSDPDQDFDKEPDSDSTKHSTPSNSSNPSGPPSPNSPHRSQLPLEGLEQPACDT
RAC-beta serine/threonine-protein kinase (Homo sapiens), sequence (P31751 whole entry): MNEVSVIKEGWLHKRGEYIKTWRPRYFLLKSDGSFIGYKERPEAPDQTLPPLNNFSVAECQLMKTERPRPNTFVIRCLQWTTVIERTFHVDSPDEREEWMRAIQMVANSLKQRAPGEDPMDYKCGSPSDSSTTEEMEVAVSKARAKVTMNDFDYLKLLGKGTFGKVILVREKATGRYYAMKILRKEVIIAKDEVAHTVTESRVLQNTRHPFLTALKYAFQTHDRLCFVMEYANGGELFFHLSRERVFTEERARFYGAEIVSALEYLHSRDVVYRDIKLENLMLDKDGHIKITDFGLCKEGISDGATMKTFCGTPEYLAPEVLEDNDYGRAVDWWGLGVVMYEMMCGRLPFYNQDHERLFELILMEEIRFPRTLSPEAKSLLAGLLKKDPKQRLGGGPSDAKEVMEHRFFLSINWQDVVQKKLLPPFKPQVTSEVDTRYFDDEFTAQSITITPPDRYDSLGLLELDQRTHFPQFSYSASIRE
Ribosomal protein S6 kinase alpha-4 (Homo sapiens), sequence (O75676 whole entry, looked up): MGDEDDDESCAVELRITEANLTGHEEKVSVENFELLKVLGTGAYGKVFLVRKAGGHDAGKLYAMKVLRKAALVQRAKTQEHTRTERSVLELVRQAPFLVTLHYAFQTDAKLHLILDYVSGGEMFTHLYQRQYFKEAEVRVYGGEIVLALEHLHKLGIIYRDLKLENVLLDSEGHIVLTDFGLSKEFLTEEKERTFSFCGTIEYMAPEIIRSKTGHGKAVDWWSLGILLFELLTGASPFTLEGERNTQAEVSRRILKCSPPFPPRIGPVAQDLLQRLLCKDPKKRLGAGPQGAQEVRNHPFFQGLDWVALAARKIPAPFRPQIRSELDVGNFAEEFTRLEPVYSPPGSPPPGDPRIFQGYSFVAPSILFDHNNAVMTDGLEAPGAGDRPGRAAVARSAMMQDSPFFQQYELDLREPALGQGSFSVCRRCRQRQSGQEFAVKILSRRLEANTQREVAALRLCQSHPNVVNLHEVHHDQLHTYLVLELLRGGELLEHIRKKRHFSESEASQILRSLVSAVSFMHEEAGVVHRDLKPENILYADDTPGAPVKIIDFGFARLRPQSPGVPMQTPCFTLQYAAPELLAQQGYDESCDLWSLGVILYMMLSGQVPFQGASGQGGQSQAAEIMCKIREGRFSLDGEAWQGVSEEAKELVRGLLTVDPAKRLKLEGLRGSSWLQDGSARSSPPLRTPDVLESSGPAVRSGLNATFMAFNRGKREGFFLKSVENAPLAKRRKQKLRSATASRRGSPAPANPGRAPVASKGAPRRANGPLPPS
G protein-coupled receptor kinase 6 (Homo sapiens), sequence (P43250 whole entry, looked up): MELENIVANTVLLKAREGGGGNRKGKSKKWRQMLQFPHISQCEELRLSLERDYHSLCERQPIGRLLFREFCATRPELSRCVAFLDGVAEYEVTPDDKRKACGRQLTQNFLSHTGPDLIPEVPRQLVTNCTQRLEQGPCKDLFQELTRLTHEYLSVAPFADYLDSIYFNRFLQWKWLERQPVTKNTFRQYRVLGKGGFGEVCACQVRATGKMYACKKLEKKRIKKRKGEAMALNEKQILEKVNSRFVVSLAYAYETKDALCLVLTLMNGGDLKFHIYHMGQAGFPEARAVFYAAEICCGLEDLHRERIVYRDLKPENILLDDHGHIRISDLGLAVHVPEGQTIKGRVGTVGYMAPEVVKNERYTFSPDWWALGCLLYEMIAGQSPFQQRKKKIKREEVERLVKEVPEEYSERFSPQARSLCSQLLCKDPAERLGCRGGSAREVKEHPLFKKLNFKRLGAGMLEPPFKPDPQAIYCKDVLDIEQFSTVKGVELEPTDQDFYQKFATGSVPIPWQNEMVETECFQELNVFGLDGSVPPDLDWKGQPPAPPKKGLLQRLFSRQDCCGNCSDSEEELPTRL
Ribosomal protein S6 kinase alpha-5 (Homo sapiens), sequence (O75582 whole entry, looked up): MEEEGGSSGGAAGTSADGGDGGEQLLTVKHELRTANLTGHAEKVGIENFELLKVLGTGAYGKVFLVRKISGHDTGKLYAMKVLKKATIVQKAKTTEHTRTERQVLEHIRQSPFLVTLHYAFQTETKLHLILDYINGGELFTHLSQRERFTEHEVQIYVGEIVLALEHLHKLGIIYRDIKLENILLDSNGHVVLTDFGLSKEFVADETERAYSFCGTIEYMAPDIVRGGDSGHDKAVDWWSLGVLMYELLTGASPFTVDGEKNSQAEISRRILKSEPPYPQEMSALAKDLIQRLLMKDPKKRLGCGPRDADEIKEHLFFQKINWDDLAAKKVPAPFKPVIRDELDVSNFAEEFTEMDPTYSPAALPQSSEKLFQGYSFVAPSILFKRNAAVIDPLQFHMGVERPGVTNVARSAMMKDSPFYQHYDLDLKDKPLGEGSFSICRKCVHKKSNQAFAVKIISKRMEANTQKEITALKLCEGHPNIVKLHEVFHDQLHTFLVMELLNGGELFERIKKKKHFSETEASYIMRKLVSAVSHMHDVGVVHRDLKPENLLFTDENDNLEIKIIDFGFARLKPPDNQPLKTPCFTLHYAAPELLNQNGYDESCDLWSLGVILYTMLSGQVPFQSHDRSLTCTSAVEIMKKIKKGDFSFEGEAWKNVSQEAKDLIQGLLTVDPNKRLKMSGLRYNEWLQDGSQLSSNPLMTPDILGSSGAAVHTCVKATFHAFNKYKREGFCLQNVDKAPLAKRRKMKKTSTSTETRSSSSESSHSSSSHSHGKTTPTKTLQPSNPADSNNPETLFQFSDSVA
RAC-gamma serine/threonine-protein kinase (Homo sapiens), sequence (Q9Y243 whole entry): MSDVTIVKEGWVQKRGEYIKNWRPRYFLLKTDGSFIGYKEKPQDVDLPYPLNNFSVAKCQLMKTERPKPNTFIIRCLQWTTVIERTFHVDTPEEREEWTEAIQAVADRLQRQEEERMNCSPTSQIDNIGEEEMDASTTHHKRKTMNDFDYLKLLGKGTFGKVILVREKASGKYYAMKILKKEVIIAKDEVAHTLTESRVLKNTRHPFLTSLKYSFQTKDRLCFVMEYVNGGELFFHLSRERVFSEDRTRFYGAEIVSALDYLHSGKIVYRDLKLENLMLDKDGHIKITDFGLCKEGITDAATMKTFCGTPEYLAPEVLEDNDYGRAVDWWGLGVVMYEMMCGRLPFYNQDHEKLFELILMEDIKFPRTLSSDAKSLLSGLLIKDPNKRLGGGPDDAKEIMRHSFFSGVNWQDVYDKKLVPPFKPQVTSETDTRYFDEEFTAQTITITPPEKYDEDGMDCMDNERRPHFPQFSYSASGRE

CN(C)CCCNc1nccc(-c2c(-c3ccc(F)cc3)nn3cc(C(F)(F)F)ccc23)n1
inhibition [1]: -2.46% | inhibition [2]: -2.95% | inhibition [3]: -2.07% | inhibition [4]: -3.03% | inhibition [5]: -2.14% | inhibition [6]: -2.29% | inhibition [7]: 0.16% | inhibition [8]: -2.93% | inhibition [9]: -0.49% | inhibition [10]: -5.64% | inhibition [11]: 0.46% | inhibition [12]: 1.03% | inhibition [13]: 0.48% | inhibition [14]: 1.09% | inhibition [15]: 1.3% | inhibition [16]: 2.69% | inhibition [17]: 1.95% | inhibition [18]: 4.5% | inhibition [19]: 2.93% | inhibition [20]: 3.55%

CCc1cccc(CC)c1/C=C/c1cncc(C(=O)NC)c1
inhibition [1]: 0.7% | inhibition [2]: 0.8% | inhibition [3]: 2.06% | inhibition [4]: 1.3% | inhibition [5]: 2.25% | inhibition [6]: 1.32% | inhibition [7]: -2.11% | inhibition [8]: -0.96% | inhibition [9]: 1.2% | inhibition [10]: -8.54% | inhibition [11]: 0.02% | inhibition [12]: 0.07% | inhibition [13]: 0.83% | inhibition [14]: 1.46% | inhibition [15]: 3.05% | inhibition [16]: 2.79% | inhibition [17]: 0.51% | inhibition [18]: 2.52% | inhibition [19]: 1.3% | inhibition [20]: 0.41%

CN(C)CCOc1ccc(-c2cc(-c3ccc4c(c3)CCC4=NO)c(-c3ccncc3)o2)cc1
inhibition [1]: -0.58% | inhibition [2]: -0.16% | inhibition [3]: -0.71% | inhibition [4]: -0.42% | inhibition [5]: -0.65% | inhibition [6]: 5.79% | inhibition [7]: -3.48% | inhibition [8]: -0.1% | inhibition [9]: 2.18% | inhibition [10]: -5.7% | inhibition [11]: -0.43% | inhibition [12]: -0.33% | inhibition [13]: -0.99% | inhibition [14]: -2.76% | inhibition [15]: -1.98% | inhibition [16]: -2.88% | inhibition [17]: 0.1% | inhibition [18]: -2.21% | inhibition [19]: -1.83% | inhibition [20]: -2.77%

O=C(Nc1n[nH]c2cc(-c3ccccc3)ccc12)C1CC1
inhibition [1]: 0.57% | inhibition [2]: -0.63% | inhibition [3]: 1.2% | inhibition [4]: 1.68% | inhibition [5]: 0.33% | inhibition [6]: 2.94% | inhibition [7]: 2.59% | inhibition [8]: 3.48% | inhibition [9]: 3.13% | inhibition [10]: 3.52% | inhibition [11]: 0.05% | inhibition [12]: -1.04% | inhibition [13]: 0.91% | inhibition [14]: 0.02% | inhibition [15]: 5.17% | inhibition [16]: 5.56% | inhibition [17]: 2.14% | inhibition [18]: 1.76% | inhibition [19]: 0.9% | inhibition [20]: 1.27%

O=C1Nc2ccccc2/C1=C/Nc1ccc(-n2cncn2)cc1
inhibition [1]: 0.19% | inhibition [2]: -0.09% | inhibition [3]: 1.56% | inhibition [4]: 0.9% | inhibition [5]: 0.39% | inhibition [6]: 2.21% | inhibition [7]: 7.2% | inhibition [8]: 14.8% | inhibition [9]: 5.5% | inhibition [10]: 14.9% | inhibition [11]: 0.72% | inhibition [12]: 3.59% | inhibition [13]: 0.37% | inhibition [14]: 1.08% | inhibition [15]: 5.48% | inhibition [16]: 8.54% | inhibition [17]: 3.95% | inhibition [18]: 13.4% | inhibition [19]: 2.05% | inhibition [20]: 9.06%

Cc1nnc(-c2ccc(C)c(-c3ccc(C(=O)NCc4ccc(Cl)cc4)cc3)c2)o1
inhibition [1]: -1.66% | inhibition [2]: -2.4% | inhibition [3]: 0.03% | inhibition [4]: -2.39% | inhibition [5]: 0.07% | inhibition [6]: -0.93% | inhibition [7]: 5.17% | inhibition [8]: 5.38% | inhibition [9]: 4.29% | inhibition [10]: 9.45% | inhibition [11]: 0.16% | inhibition [12]: 1.24% | inhibition [13]: 0.69% | inhibition [14]: -0.22% | inhibition [15]: 1.45% | inhibition [16]: 1.55% | inhibition [17]: 3.07% | inhibition [18]: 3.61% | inhibition [19]: 1.21% | inhibition [20]: 2.04%

Fc1ccc(-c2ncn(C3CCNCC3)c2-c2ccnc(Oc3ccc4c(c3)OCO4)n2)cc1
inhibition [1]: 2.04% | inhibition [2]: 1.04% | inhibition [3]: 0.93% | inhibition [4]: 2.21% | inhibition [5]: 0.23% | inhibition [6]: 3.88% | inhibition [7]: 0.51% | inhibition [8]: 2.27% | inhibition [9]: 9.41% | inhibition [10]: 2.9% | inhibition [11]: -2.57% | inhibition [12]: 9.23% | inhibition [13]: 0.96% | inhibition [14]: 2.94% | inhibition [15]: -2.64% | inhibition [16]: -3.44% | inhibition [17]: 3.63% | inhibition [18]: 4.53% | inhibition [19]: 2.58% | inhibition [20]: 5.14%

NS(=O)(=O)c1ccc(N/N=C2\C(=O)Nc3ccc(-c4cnco4)cc32)cc1
inhibition [1]: -3.71% | inhibition [2]: -3.3% | inhibition [3]: -3.63% | inhibition [4]: -1.8% | inhibition [5]: -3.1% | inhibition [6]: -0.96% | inhibition [7]: -0.25% | inhibition [8]: 2.71% | inhibition [9]: 8.59% | inhibition [10]: 7.29% | inhibition [11]: 0.37% | inhibition [12]: 8.38% | inhibition [13]: 0.26% | inhibition [14]: 6.65% | inhibition [15]: -1.59% | inhibition [16]: -0.36% | inhibition [17]: 0.74% | inhibition [18]: 3.26% | inhibition [19]: 0.79% | inhibition [20]: 6.58%

COC(=O)Nc1nc2ccc(Sc3ccc(NC(=O)Nc4cc(C(F)(F)F)ccc4F)cc3)cc2[nH]1
inhibition [1]: 0.65% | inhibition [2]: 0.76% | inhibition [3]: -0.16% | inhibition [4]: -0.51% | inhibition [5]: 0.73% | inhibition [6]: 0.99% | inhibition [7]: 2.62% | inhibition [8]: -0.1% | inhibition [9]: -0.34% | inhibition [10]: -6.83% | inhibition [11]: 0.78% | inhibition [12]: 0.4% | inhibition [13]: -0.23% | inhibition [14]: -1% | inhibition [15]: 1.97% | inhibition [16]: 2.08% | inhibition [17]: 0.7% | inhibition [18]: 0.37% | inhibition [19]: 78.2% | inhibition [20]: 7.6%

NC(=O)c1ccc(Oc2nccc(-c3c(-c4ccc(F)cc4)ncn3C3CCNCC3)n2)cc1
inhibition [1]: 1.54% | inhibition [2]: 3.25% | inhibition [3]: 2.45% | inhibition [4]: 1.86% | inhibition [5]: 3.04% | inhibition [6]: 7.31% | inhibition [7]: 4.21% | inhibition [8]: 7.44% | inhibition [9]: -1.91% | inhibition [10]: 2.41% | inhibition [11]: 5.74% | inhibition [12]: 5.95% | inhibition [13]: 1.2% | inhibition [14]: 2.3% | inhibition [15]: -2.57% | inhibition [16]: -1.95% | inhibition [17]: 3.42% | inhibition [18]: 5.79% | inhibition [19]: 3.21% | inhibition [20]: 5.34%

Fc1ccc(-c2nc3n(c2-c2ccncc2)CCS3)cc1
inhibition [1]: -2.42% | inhibition [2]: -2.29% | inhibition [3]: -1.68% | inhibition [4]: -1.83% | inhibition [5]: -1.74% | inhibition [6]: -2.44% | inhibition [7]: 2.79% | inhibition [8]: -0.16% | inhibition [9]: 2.77% | inhibition [10]: 5.18% | inhibition [11]: 0.18% | inhibition [12]: 2.85% | inhibition [13]: 1.28% | inhibition [14]: 3.22% | inhibition [15]: 2.74% | inhibition [16]: 3.92% | inhibition [17]: 1.65% | inhibition [18]: 5.1% | inhibition [19]: 2.08% | inhibition [20]: 2.54%

Cc1ccc(NC(=O)c2ccoc2)cc1-c1ccc(C(=O)NCC2CC2)cc1
inhibition [1]: 0.37% | inhibition [2]: 0.55% | inhibition [3]: 0.88% | inhibition [4]: 1.23% | inhibition [5]: 0.72% | inhibition [6]: 1.87% | inhibition [7]: -0.54% | inhibition [8]: 1.27% | inhibition [9]: 3.35% | inhibition [10]: -1.36% | inhibition [11]: -2.51% | inhibition [12]: -2.81% | inhibition [13]: -0.56% | inhibition [14]: -1.77% | inhibition [15]: 0.76% | inhibition [16]: -1.39% | inhibition [17]: 1.78% | inhibition [18]: -0.44% | inhibition [19]: -0.57% | inhibition [20]: -1.48%
